{"source": "PubChem BioAssay (Tox21)", "key": {"[1]": {"target": "Cytochrome P450 1A2 (Homo sapiens) (UniProt P05177)", "sequence (P05177 whole entry, looked up)": "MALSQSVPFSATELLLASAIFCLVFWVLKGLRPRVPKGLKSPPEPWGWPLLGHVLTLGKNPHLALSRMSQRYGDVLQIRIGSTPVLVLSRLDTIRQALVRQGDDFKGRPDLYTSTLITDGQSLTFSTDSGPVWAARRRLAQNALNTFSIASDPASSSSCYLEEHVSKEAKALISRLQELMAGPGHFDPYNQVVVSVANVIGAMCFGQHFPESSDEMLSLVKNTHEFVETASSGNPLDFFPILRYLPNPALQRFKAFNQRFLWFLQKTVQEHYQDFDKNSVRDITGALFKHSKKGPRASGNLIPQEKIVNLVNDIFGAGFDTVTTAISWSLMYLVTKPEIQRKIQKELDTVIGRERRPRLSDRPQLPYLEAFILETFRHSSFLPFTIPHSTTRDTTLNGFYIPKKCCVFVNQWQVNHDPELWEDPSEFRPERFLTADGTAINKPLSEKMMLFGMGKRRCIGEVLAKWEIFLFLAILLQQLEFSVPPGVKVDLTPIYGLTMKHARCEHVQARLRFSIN", "experiment": "Cytochrome P450 Family 1 Subfamily A Member 2 (CYP1A2) small molecule antagonists: luciferase reporter qHTS assay (AID 1671199); note: potency is the fitted concentration of half-maximal effect", "settings": "P450-Glo CYP1A2 enzyme, luciferin luminescence, 1 h; series mostly up to 115 µM", "summary_of_the_method": "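Inhibition of CYP1A2 conversion of proluciferin to luciferin, detected by luminescence. Reaction run 1 h at room temperature with NADPH regeneration after brief compound preincubation.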"}, "[2]": {"target": "Voltage-gated inwardly rectifying potassium channel KCNH2 (Homo sapiens) (UniProt Q12809)", "sequence (Q12809 whole entry, looked up)": "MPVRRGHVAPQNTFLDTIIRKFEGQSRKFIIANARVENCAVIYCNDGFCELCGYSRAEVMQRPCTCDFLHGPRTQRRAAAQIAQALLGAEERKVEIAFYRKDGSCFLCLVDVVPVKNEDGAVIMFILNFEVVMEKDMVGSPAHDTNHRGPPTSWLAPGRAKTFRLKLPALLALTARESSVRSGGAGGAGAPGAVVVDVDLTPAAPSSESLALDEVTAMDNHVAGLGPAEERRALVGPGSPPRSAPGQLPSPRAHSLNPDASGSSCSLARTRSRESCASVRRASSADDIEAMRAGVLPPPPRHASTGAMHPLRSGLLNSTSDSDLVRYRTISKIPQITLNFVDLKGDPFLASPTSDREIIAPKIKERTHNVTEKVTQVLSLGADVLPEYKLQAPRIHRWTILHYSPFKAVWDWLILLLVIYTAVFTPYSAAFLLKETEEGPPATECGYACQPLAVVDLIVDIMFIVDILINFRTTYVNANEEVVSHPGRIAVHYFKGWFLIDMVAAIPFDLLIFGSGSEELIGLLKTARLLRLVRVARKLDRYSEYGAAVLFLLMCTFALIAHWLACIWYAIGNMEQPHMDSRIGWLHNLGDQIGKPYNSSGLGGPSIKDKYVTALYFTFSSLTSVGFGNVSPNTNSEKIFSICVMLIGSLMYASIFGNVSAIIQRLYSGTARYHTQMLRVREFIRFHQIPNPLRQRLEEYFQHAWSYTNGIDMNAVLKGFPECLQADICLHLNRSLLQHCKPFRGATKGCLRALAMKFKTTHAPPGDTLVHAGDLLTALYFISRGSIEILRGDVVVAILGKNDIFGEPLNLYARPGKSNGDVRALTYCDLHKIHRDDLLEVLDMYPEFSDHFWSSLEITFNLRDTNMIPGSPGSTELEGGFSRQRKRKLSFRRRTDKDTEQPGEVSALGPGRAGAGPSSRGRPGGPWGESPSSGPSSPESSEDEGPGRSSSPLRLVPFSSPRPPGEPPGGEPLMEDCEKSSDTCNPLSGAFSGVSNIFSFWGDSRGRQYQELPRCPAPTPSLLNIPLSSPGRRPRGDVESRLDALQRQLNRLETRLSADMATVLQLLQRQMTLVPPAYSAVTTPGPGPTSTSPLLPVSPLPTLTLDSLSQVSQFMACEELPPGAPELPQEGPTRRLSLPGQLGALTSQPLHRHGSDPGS", "experiment": "Human Ether-a-go-go-Related Gene (hERG) channel small molecule antagonists: fluorescence cell-based qHTS assay (AID 1671200)", "settings": "hERG-U2OS cells, FluxOR thallium flux fluorescence; series mostly up to 76.8 µM", "summary_of_the_method": "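Thallium flux as potassium surrogate: FluxOR II dye loaded 1 h at room temperature into hERG-expressing U2OS cells, then stimulus buffer added after 10 min. Kinetic 480 nm excitation/540 nm emission read, 2 min.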"}, "[3]": {"target": "Cytochrome P450 3A4 (Homo sapiens) (UniProt P08684)", "sequence (P08684 whole entry, looked up)": "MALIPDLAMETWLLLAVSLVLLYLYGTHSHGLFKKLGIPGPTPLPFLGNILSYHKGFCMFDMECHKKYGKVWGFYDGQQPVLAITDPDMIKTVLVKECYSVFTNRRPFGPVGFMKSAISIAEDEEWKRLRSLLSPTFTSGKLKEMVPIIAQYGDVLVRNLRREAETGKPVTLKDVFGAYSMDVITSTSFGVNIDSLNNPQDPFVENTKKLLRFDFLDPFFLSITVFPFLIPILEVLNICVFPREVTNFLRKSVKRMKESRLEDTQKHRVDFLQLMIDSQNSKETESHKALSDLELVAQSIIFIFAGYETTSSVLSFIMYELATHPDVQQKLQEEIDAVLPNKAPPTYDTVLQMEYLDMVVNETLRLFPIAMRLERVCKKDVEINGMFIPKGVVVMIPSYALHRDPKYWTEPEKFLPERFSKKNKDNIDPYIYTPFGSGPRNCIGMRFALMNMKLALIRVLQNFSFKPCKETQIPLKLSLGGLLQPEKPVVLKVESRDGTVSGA", "experiment": "Cytochrome P450 Family 3 Subfamily A Member 4 (CYP3A4) small molecule antagonists: luciferase reporter qHTS assay (AID 1671201); note: potency is the fitted concentration of half-maximal effect", "settings": "P450-Glo CYP3A4 enzyme, luciferin luminescence, 1 h; series mostly up to 115 µM", "summary_of_the_method": "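Recombinant human CYP3A4 converts a proluciferin substrate to luciferin over 1 h at room temperature after NADPH regeneration solution is added (compound preincubated 10 min); detection reagent stops reaction, luminescence read 20 min later as relative units.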"}}, "note": "Records with an inconclusive call do not appear. A call without a number means that no potency is given here. The source holds several records for some structures; these can differ, active in one and inactive in another. Activity calls are given as the source filed them. Calls come from the whole dose curve; as a rule, active = well fitted curve in the direction sought with a large enough effect in the repeat runs; inconclusive = weak or mixed curves; inactive = no such curve, though single readings can be large; an effect the other way counts as inactive or inconclusive. Note: nearly all actives have a fitted effect of over 50% in size."}
{"smiles": "c1cc[nH]c1", "values": [{"measurement": "Potency", "setting": "[1]", "value": "inactive"}, {"measurement": "Potency", "setting": "[2]", "value": "inactive"}, {"measurement": "Potency", "setting": "[3]", "value": "inactive"}]}
{"smiles": "NCCCCCCNCCCCCCN", "values": [{"measurement": "Potency", "setting": "[1]", "value": "inactive"}, {"measurement": "Potency", "setting": "[2]", "value": "inactive"}, {"measurement": "Potency", "setting": "[3]", "value": "3.5 µM (active)"}]}
{"smiles": "C[C@@]12C(=O)OC(=O)[C@]1(C)C1CCC2O1", "values": [{"measurement": "Potency", "setting": "[1]", "value": "inactive"}, {"measurement": "Potency", "setting": "[2]", "value": "inactive"}, {"measurement": "Potency", "setting": "[3]", "value": "inactive"}]}
{"smiles": "OCCCCl", "values": [{"measurement": "Potency", "setting": "[1]", "value": "inactive"}, {"measurement": "Potency", "setting": "[2]", "value": "inactive"}, {"measurement": "Potency", "setting": "[3]", "value": "inactive"}]}
{"smiles": "CC(=O)Oc1ccc(C2(c3ccc(OC(C)=O)cc3)C(=O)Nc3ccccc32)cc1", "values": [{"measurement": "Potency", "setting": "[1]", "value": "inactive"}, {"measurement": "Potency", "setting": "[2]", "value": "inactive"}, {"measurement": "Potency", "setting": "[3]", "value": "inactive"}]}
{"smiles": "Cc1ccc(O)cn1", "values": [{"measurement": "Potency", "setting": "[1]", "value": "inactive"}, {"measurement": "Potency", "setting": "[2]", "value": "inactive"}, {"measurement": "Potency", "setting": "[3]", "value": "inactive"}]}
{"smiles": "Cc1ccc2ccc3cccc4ccc1c2c34", "values": [{"measurement": "Potency", "setting": "[1]", "value": "0.563 µM (active)"}, {"measurement": "Potency", "setting": "[2]", "value": "inactive"}, {"measurement": "Potency", "setting": "[3]", "value": "20 µM (active)"}]}
{"smiles": "Cc1cc(C)c(C=O)c(C)c1", "values": [{"measurement": "Potency", "setting": "[1]", "value": "inactive"}, {"measurement": "Potency", "setting": "[2]", "value": "inactive"}, {"measurement": "Potency", "setting": "[3]", "value": "inactive"}]}
{"smiles": "CC(C)(c1cc(Br)c(O)c(Br)c1)c1cc(Br)c(O)c(Br)c1", "values": [{"measurement": "Potency", "setting": "[1]", "value": "inactive"}, {"measurement": "Potency", "setting": "[2]", "value": "inactive"}, {"measurement": "Potency", "setting": "[3]", "value": "56.2 µM (active) and inactive"}]}
{"smiles": "CC(=O)OC(OC(C)=O)c1ccc([N+](=O)[O-])o1", "values": [{"measurement": "Potency", "setting": "[1]", "value": "45.6 µM (active)"}, {"measurement": "Potency", "setting": "[2]", "value": "inactive"}, {"measurement": "Potency", "setting": "[3]", "value": "inactive"}]}
{"smiles": "Clc1cccnc1", "values": [{"measurement": "Potency", "setting": "[1]", "value": "35.6 µM (active)"}, {"measurement": "Potency", "setting": "[2]", "value": "inactive"}, {"measurement": "Potency", "setting": "[3]", "value": "inactive"}]}
{"smiles": "C=C/C=C/C=C/CCCCC", "values": [{"measurement": "activity change, negative = inhibition", "setting": "[1]", "value": "-9.41% [at 23.6 µM] (inactive)"}, {"measurement": "activity change, negative = inhibition", "setting": "[2]", "value": "-12.1% [at 15.8 µM] (inactive)"}, {"measurement": "Potency", "setting": "[3]", "value": "16.9 µM (active)"}]}
{"smiles": "CC(=O)OC1CCCCC1", "values": [{"measurement": "Potency", "setting": "[1]", "value": "inactive"}, {"measurement": "Potency", "setting": "[2]", "value": "inactive"}, {"measurement": "Potency", "setting": "[3]", "value": "inactive"}]}
{"smiles": "c1ccc2c(c1)CCC2", "values": [{"measurement": "Potency", "setting": "[1]", "value": "inactive"}, {"measurement": "Potency", "setting": "[2]", "value": "inactive"}, {"measurement": "Potency", "setting": "[3]", "value": "inactive"}]}
{"smiles": "CC[N+](CC)(CC)Cc1ccccc1", "values": [{"measurement": "Potency", "setting": "[1]", "value": "inactive"}, {"measurement": "Potency", "setting": "[2]", "value": "inactive"}, {"measurement": "Potency", "setting": "[3]", "value": "inactive"}]}
{"smiles": "Cc1cc(Nc2ccc(O)cc2)ccc1N", "values": [{"measurement": "Potency", "setting": "[1]", "value": "35.4 µM (active)"}, {"measurement": "Potency", "setting": "[2]", "value": "inactive"}, {"measurement": "Potency", "setting": "[3]", "value": "7.93 µM (active)"}]}
{"smiles": "Cc1ccc(-n2[nH]c(C)c(N=Nc3cccc(-c4cccc(C(=O)O)c4)c3O)c2=O)cc1C", "values": [{"measurement": "Potency", "setting": "[1]", "value": "inactive"}, {"measurement": "Potency", "setting": "[2]", "value": "inactive"}, {"measurement": "Potency", "setting": "[3]", "value": "inactive"}]}
{"smiles": "O=C(O)c1cccc(Cl)n1", "values": [{"measurement": "Potency", "setting": "[1]", "value": "inactive"}, {"measurement": "Potency", "setting": "[2]", "value": "inactive"}, {"measurement": "Potency", "setting": "[3]", "value": "inactive"}]}
{"smiles": "CCCCCCCC(C)=O", "values": [{"measurement": "Potency", "setting": "[1]", "value": "35.6 µM (active)"}, {"measurement": "Potency", "setting": "[2]", "value": "inactive"}, {"measurement": "Potency", "setting": "[3]", "value": "inactive"}]}
